Laboratory results taken from PubChem BioAssay (NCATS).
Where “and” joins values, the source holds several entries; their conditions need not be identical. Identical values can stand only once. Records with an inconclusive call do not appear. Calls of active or inactive are those of the source. Unless noted, calls follow the shape of the dose curve; as a rule, active = well fitted curve in the direction sought with a large enough effect; inconclusive = small, poorly fitted or top-dose-only effect, or another doubt; inactive = no such curve, though single readings can be large; an effect the other way counts as inactive or inconclusive.

What was measured:
[1] = P-glycoprotein substrates identified in KB-8-5-11 adenocarcinoma cell line, qHTS therapeutic library screen (AID 1346987); also: nearly all actives have a fitted effect of over 65% in size; also: potency is read from the fitted curve at half-maximal effect
Summary of the method: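 Steps: plate 500 KB-8-5-11 cells/well in DMEM + 10% FCS (colchicine removed); pin compounds in dose-response; incubate 72 h, 37 degree C, 5% CO2; add CellTiter-Glo, 5 min; read luminescence.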

[2] = NS1 protein of Zika virus - qHTS assay to identify small molecule inhibitors in human HEK 293 cells (AID 1347053); also: series mostly up to about 46 µM; nearly all actives have a fitted effect of over 55% in size
Summary of the method: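 Inhibition of NS1 expression was scored in HEK 293 cells given compound 1 h ahead of MR766 virus (MOI = 0.5). Following 24 h at 37 C, two anti-NS1 antibodies generated a TR-FRET signal, scaled between uninfected and infected controls.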

[3] = target: T1, Tyrosine-protein phosphatase non-receptor type substrate 1 (Homo sapiens) + Leukocyte surface antigen CD47 (Homo sapiens) (UniProt P78324+Q08722); test: CD47-SIRPalpha protein protein interaction - LANCE assay qHTS validation (AID 1347057; active = well fitted curve in the direction sought with a large enough effect in the signal ratio, with a control signal flat, not every such curve was filed as active; the % refers to the signal ratio; also: series mostly up to about 38 µM)
Summary of the method: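 First, His-tagged CD47 and Eu-labelled anti-His antibody met the compound for 30 min; next, site-specifically biotinylated SIRPalpha was added for 30 min; finally streptavidin-APC was added before reading the TR-FRET ratio.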

[4] = target: T1, Tyrosine-protein phosphatase non-receptor type substrate 1 (Homo sapiens) + Leukocyte surface antigen CD47 (Homo sapiens); test: CD47-SIRPalpha protein protein interaction - HTRF assay qHTS validation (AID 1347058; active = well fitted curve in the direction sought with a large enough effect in the signal ratio, not every such curve was filed as active; the % refers to the signal ratio;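 also: recombinant soluble extracellular CD47 with His tag and biotinylated SIRPalpha domains; series mostly up to about 38 µM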)
Summary of the method: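 TR-FRET read (Ch1/Ch2 ratio) of soluble extracellular CD47 and Avi-biotinylated SIRPalpha domains in PBS pH 7.4 with 0.05% IGEPAL; 7-point compound titration. Sequential 30 min room-temperature steps; non-biotinylated SIRPalpha as control inhibitor.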

[5] = target: T1, Tyrosine-protein phosphatase non-receptor type substrate 1 (Homo sapiens) + Leukocyte surface antigen CD47 (Homo sapiens); test: CD47-SIRPalpha protein protein interaction - Alpha assay qHTS validation (AID 1347059);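 also: bead proximity luminescence from CD47 binding SIRPalpha after compound preincubation with SIRPalpha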
Summary of the method: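 Biotinylated Avi-tagged SIRPalpha (25 nM) preincubated 30 min with compound, then His-tagged CD47 (12.5 nM) added 30 min; AlphaScreen with Ni-NTA acceptor and streptavidin donor beads. PBS pH 7.4, 0.05% IGEPAL, room temperature; 7-point titrations.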

[6] = qHTS for Inhibitors of the Functional Ribonucleoprotein Complex (vRNP) of Lassa (LASV) Arenavirus: LASV Primary Screen - GLuc reporter signal (AID 1347082; calls by dose curve; tested in HEK293 reporter line; also: series mostly up to about 57 µM; nearly all actives have a fitted effect of over 60% in size)
[7] = qHTS for Inhibitors of the Functional Ribonucleoprotein Complex (vRNP) of Lassa (LASV) Arenavirus: Viability assay - alamar blue signal for LASV Primary Screen (AID 1347083; calls by dose curve; tested in HEK293 reporter line; also: series mostly up to about 57 µM; nearly all actives have a fitted effect of over 80% in size)
[8] = qHTS for Inhibitors of the Functional Ribonucleoprotein Complex (vRNP) of Lymphocytic Choriomeningitis Arenaviruses (LCMV): Viability assay - alamar blue signal for LCMV Primary Screen (AID 1347085; calls by dose curve; tested in HEK293 reporter line; also: series mostly up to about 57 µM; nearly all actives have a fitted effect of over 80% in size)
[9] = target: Nucleoprotein (Lymphocytic choriomeningitis virus (strain Armstrong)) (UniProt P09992); test: qHTS for Inhibitors of the Functional Ribonucleoprotein Complex (vRNP) of Lymphocytic Choriomeningitis Arenaviruses (LCMV): LCMV Primary Screen - GLuc reporter signal (AID 1347086; calls by dose curve; also: series mostly up to about 57 µM; nearly all actives have a fitted effect of over 70% in size)
[10] = Natriuretic polypeptide receptor (hNpr1) antagonism - Pilot counterscreen GloSensor control cell line (AID 1347045; calls by dose curve; also: series mostly up to about 38 µM)
Summary of the method: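 Luminescence was read before and 20 min after adding 50 uM SNP, which stimulates soluble guanylyl cyclase. The HEK293 cells expressing the GloSensor cGMP sensor had been preloaded with 2% reagent for 2 h and treated with compound.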

[11] = target: Atrial natriuretic peptide receptor 1 (Homo sapiens) (UniProt P16066); test: Natriuretic polypeptide receptor (hNpr1) antagonism - Pilot screen (AID 1347049; calls by dose curve;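 also: agonist-evoked cGMP luminescence read 20 min after hNppA addition; series mostly up to about 58 µM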)
Summary of the method: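 HEK293 cells expressing hNpr1 and GloSensor cGMP luciferase, 1500/well, loaded with 2% GloSensor reagent 2 h, compound 30 min at room temperature; luminescence read before and 20 min after 0.1 nM hNppA stimulation.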

[12] = target: Atrial natriuretic peptide receptor 2 (Homo sapiens) (UniProt P20594); test: Natriuretic polypeptide receptor (hNpr2) antagonism - Pilot subtype selectivity assay (AID 1347050; calls by dose curve)
Summary of the method: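 HEK293 cells expressing hNpr2 and a GloSensor cGMP luciferase sensor, 1500/well, preloaded 2 h with 2% GloSensor reagent, compound 30 min, then 1 nM hNppC for 20 min. Antagonism from luminescence after versus baseline pre-read; LOPAC in 1:5 titrations.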

[13] = target: Parathyroid hormone/parathyroid hormone-related peptide receptor (Homo sapiens) (UniProt Q03431); test: qHTS for PTHR1 Agonists: Optimization Screen against the NCGC LOPAC library (AID 1347079);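 also: GloSensor cAMP luminescence in HEK-293 GP2 cells expressing human PTHR1 with IBMX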
Summary of the method: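 Agonist readout: GloSensor cAMP luminescence, read after 15 min at room temperature. HEK-293-derived GP2 line carries PTHR1; compounds tested as a titration for 1 hr at 37C in presence of IBMX. M-PTH (1-15) served as control.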

[14] = qHTS of pediatric cancer cell lines to identify multiple opportunities for drug repurposing: Primary screen for TC32 cells (AID 1347089); also: nearly all actives have a fitted effect of over 60% in size
Summary of the method: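 Luminescent ATP read-out (CellTiter-Glo) of metabolically active TC32 cells after 48 h exposure. Concentration-response curves came from 11-point (MIPE, 0.78 nM–46 µM) or 8-point (NPC, 0.59 nM–46 µM) primary titrations; follow-up used 11 points.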

[15] = qHTS of pediatric cancer cell lines to identify multiple opportunities for drug repurposing: Primary screen for DAOY cells (AID 1347090); also: nearly all actives have a fitted effect of over 55% in size; also: potency is read from the fitted curve at half-maximal effect
Summary of the method: (§1)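 Viability measured as metabolically active cells via CellTiter-Glo luminescence following 48 hours of compound exposure, 11-point dilutions in confirmatory testing. 500-1,000 cells/well plated 5 hours before dosing; controls were DMSO and 2.3 µM bortezomib.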

[16] = qHTS of pediatric cancer cell lines to identify multiple opportunities for drug repurposing: Primary screen for SJ-GBM2 cells (AID 1347091); also: potency is read from the fitted curve at half-maximal effect
Summary of the method: as §1

[17] = qHTS of pediatric cancer cell lines to identify multiple opportunities for drug repurposing: Primary screen for A673 cells (AID 1347092); also: nearly all actives have a fitted effect of over 45% in size
Summary of the method: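 Cell viability of A673 measured by CellTiter-Glo ATP luminescence after 48 hours compound exposure. Dilution series spanned 0.78 nM to 46 µM (MIPE, 11-point) or 0.59 nM to 46 µM (NPC, 8-point); bortezomib 2.3 uM positive control.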

[18] = qHTS of pediatric cancer cell lines to identify multiple opportunities for drug repurposing: Primary screen for BT-37 cells (AID 1347094); also: series mostly up to about 57 µM
Summary of the method: (§2)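 Plated cells (500-1,000 per well, growth media) were allowed to settle for 5 hours, treated with compound dilutions for 48 hours, then lysed with CellTiter-Glo for 15 min at room temperature before luminescence reading.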

[19] = qHTS of pediatric cancer cell lines to identify multiple opportunities for drug repurposing: Primary screen for NB-EBc1 cells (AID 1347095); also: potency is read from the fitted curve at half-maximal effect
Summary of the method: as §2

[20] = qHTS of pediatric cancer cell lines to identify multiple opportunities for drug repurposing: Primary screen for SK-N-MC cells (AID 1347093); also: potency is read from the fitted curve at half-maximal effect
Summary of the method: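 Metabolically active cells were quantified by ATP-dependent luminescence (CellTiter-Glo, 15 min at room temperature) following 48 h treatment. Cells had been plated at 500-1,000 per well and settled for 5 h beforehand.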

Measured: Potency

T1 sequence (P78324 whole entry, looked up): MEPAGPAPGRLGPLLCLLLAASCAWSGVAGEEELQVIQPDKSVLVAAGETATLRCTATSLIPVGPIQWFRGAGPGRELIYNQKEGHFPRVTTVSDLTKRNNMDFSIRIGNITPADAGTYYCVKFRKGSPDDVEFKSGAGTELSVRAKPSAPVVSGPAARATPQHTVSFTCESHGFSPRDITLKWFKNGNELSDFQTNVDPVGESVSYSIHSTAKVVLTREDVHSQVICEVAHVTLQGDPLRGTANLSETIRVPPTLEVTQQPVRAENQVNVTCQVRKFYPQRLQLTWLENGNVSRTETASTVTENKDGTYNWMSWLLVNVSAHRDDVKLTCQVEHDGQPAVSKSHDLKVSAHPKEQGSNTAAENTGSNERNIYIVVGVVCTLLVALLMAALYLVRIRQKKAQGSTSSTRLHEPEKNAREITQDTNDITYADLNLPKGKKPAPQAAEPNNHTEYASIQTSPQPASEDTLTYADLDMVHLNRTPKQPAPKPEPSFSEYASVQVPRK
T1 sequence (Q08722 whole entry, looked up): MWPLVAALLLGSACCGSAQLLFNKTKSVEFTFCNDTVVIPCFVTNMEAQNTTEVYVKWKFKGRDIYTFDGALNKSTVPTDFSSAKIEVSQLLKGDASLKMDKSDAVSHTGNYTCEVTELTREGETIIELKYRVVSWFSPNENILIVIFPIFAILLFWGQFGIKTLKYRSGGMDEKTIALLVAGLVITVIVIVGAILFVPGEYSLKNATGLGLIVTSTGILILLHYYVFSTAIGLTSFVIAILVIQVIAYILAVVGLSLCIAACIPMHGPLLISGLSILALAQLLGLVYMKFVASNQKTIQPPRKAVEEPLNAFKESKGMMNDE
Atrial natriuretic peptide receptor 2 (Homo sapiens), sequence (P20594 whole entry, looked up): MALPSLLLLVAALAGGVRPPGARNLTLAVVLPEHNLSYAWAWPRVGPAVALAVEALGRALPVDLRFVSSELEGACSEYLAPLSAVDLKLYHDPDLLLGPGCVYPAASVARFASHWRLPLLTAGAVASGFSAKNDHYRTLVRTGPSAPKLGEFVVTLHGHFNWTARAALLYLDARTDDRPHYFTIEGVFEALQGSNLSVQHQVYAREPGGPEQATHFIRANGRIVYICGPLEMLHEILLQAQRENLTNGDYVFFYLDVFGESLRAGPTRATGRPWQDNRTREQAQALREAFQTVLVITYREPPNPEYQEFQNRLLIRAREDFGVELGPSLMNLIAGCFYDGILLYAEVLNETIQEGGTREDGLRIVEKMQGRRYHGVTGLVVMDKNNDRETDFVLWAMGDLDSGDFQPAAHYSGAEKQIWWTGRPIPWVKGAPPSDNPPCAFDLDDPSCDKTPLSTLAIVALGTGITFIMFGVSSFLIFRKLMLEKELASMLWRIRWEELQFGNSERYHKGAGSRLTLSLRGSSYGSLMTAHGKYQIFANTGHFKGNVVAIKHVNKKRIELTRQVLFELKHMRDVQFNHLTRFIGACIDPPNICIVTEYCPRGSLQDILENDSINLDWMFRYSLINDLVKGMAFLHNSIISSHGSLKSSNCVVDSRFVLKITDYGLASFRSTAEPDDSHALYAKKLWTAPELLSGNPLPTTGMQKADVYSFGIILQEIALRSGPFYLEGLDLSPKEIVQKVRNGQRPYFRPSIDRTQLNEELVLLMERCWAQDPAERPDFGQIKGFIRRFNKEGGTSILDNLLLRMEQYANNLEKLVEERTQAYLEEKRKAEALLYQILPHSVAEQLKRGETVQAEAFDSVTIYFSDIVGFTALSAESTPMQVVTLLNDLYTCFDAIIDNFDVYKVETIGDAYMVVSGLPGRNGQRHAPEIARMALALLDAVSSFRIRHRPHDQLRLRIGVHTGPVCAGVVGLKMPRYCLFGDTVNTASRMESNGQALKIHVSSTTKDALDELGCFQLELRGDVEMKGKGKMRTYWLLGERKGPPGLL
Atrial natriuretic peptide receptor 1 (Homo sapiens), sequence (P16066 whole entry, looked up): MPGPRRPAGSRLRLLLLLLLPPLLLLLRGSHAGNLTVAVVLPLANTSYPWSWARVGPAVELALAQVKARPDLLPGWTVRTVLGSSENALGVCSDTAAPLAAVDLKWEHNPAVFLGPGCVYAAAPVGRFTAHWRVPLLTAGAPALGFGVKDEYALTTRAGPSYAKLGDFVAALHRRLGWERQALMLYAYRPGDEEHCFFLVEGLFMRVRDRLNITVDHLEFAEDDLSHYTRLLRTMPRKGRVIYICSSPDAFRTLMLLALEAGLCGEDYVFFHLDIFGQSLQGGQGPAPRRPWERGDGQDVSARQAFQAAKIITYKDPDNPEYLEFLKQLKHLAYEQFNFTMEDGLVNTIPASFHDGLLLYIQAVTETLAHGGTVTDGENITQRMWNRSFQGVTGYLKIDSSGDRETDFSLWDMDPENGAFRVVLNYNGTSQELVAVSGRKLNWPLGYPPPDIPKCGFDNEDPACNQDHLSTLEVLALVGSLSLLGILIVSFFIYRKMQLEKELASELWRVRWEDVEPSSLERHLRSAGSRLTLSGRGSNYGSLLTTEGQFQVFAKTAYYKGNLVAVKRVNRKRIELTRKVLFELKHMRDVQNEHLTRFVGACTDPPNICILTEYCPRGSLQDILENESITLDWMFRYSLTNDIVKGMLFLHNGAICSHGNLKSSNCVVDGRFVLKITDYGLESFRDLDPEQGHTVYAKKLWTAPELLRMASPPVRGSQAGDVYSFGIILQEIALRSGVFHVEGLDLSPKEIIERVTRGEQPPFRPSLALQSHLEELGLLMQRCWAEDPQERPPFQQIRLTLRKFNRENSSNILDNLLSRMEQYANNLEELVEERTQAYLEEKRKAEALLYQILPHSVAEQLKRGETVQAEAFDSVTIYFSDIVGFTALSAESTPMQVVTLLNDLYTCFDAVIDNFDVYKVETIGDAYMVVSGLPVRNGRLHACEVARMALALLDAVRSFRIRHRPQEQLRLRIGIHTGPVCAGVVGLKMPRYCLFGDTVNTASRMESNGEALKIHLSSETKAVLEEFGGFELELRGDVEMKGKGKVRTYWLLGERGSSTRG
Parathyroid hormone/parathyroid hormone-related peptide receptor (Homo sapiens), sequence (Q03431 whole entry, looked up): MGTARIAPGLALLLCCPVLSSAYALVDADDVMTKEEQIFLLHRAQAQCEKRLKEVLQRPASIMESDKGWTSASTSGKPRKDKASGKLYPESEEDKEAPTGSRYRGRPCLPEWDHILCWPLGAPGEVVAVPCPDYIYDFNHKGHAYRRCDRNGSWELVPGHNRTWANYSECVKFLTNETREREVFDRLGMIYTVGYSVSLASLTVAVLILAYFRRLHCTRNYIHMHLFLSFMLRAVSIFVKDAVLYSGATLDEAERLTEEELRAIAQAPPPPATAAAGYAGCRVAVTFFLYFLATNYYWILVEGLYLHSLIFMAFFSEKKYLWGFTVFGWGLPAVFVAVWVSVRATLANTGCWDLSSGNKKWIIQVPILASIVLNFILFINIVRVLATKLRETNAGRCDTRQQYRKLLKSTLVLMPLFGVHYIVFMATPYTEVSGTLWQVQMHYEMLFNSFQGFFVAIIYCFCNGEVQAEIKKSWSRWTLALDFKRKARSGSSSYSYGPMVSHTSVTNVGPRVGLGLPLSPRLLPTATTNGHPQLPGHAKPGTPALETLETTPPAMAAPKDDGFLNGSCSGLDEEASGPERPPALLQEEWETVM
Nucleoprotein (Lymphocytic choriomeningitis virus (strain Armstrong)), sequence (P09992 whole entry, looked up): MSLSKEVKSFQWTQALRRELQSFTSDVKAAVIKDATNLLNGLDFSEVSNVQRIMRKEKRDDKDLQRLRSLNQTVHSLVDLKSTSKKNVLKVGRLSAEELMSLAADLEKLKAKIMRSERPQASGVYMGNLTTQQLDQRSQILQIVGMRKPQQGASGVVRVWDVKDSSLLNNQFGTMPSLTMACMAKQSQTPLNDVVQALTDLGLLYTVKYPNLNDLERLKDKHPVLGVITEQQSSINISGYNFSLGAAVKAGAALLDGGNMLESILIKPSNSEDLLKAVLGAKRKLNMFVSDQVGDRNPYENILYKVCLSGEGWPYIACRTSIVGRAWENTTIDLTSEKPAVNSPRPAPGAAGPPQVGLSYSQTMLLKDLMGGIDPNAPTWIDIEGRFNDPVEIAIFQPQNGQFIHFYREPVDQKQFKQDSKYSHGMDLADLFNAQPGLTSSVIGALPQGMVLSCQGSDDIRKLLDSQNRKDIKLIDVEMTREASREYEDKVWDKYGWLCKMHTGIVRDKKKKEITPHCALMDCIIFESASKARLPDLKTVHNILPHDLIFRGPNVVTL

CCCCCN(C)CCC(O)(P(=O)(O)O)P(=O)(O)O
inactive: [1] | [2] | [3] | [4] | [5] | [6] | [7] | [8] | [9]

CC(C)(C)NCC(O)c1ccccc1Cl (centres undefined)
not listed: [20]
inactive: all other assays above

COC(=O)[C@@H](N)CCCN/C(N)=N/[N+](=O)[O-]
not listed: [3] | [4] | [5] | [10] | [11] | [12] | [13]
inactive: all other assays above

CN1C(=O)CC(=O)N(c2ccccc2)c2cc(Cl)ccc21
inactive: [1]

CCCC(C)(COC(N)=O)COC(N)=O
inactive: [1]

Clc1ccc2c(c1)C(c1ccccc1)=NCc1nncn1-2
inactive: [1]

NCCc1ccc(O)cc1
inactive: all assays above

COC(=O)C(c1ccccc1)C1CCCCN1 (centres undefined)
inactive: [1]

CCN(CC)CCc1c[nH]c2ccccc12
not listed: [3] | [4] | [5] | [10] | [11] | [12] | [13]
inactive: all other assays above

CC(NC(C)(C)C)C(=O)c1cccc(Cl)c1 (centres undefined)
active: [20] 1.1 nM and 29.6 µM
inactive: all other assays above

O=C(Nc1ccc(Br)cc1)c1cc(Br)cc(Br)c1O
active: [1] 4.61 µM | [15] 21.1 µM
inactive: [2] | [6] | [7] | [8] | [9] | [14]

CC(C)[C@H]1C(=O)N2CCC[C@H]2[C@]2(O)O[C@](NC(=O)[C@@H]3C[C@@H]4c5cccc6[nH]cc(c56)C[C@H]4N(C)C3)(C(C)C)C(=O)N12
inactive: [1]

CN1C(=O)NC(=O)C(C)(C2=CCCCC2)C1=O (centres undefined)
not listed: [3] | [4] | [5] | [10] | [11] | [12] | [13]
inactive: all other assays above

C=C(C)[C@H]1CN[C@H](C(=O)O)[C@H]1CC(=O)O
not listed: [10]
inactive: all other assays above

CC1(C)C(C=C(Cl)Cl)C1C(=O)OC(C#N)c1cccc(Oc2ccccc2)c1 (centres undefined)
not listed: [3] | [4] | [5] | [10] | [11] | [12] | [13]
inactive: all other assays above

O=C1Nc2ccc(Cl)cc2C(c2ccccc2)=NC1O (centres undefined)
inactive: [1]

COP(=S)(OC)Oc1cc(Cl)c(Cl)cc1Cl
not listed: [3] | [4] | [5] | [10] | [11] | [12] | [13]
inactive: all other assays above

CN1CC[C@]23c4c5ccc(O)c4O[C@H]2[C@@H](O)CC[C@H]3[C@H]1C5
not listed: [3] | [4] | [5] | [10] | [11] | [12] | [13]
inactive: all other assays above

CC(C)C[C@H](CN)CC(=O)O
active: [20] 23.5 µM
not listed: [3] | [4] | [5] | [10] | [11] | [12] | [13]
inactive: all other assays above

O=P1(N(CCCl)CCCl)NCCCO1 (centres undefined)
inactive: all assays above

O=C(N/N=C/c1ccc([N+](=O)[O-])o1)c1cc([N+](=O)[O-])cc([N+](=O)[O-])c1O
not listed: [3] | [4] | [5] | [10] | [11] | [12] | [13]
inactive: all other assays above

O=C(O)CCCc1ccc(N(CCCl)CCCl)cc1
active: [16] 13.2 µM | [20] 20.9 µM | [19] 11.9 µM and 1.05 µM
not listed: [3] | [4] | [5] | [18]
inactive: all other assays above

CN1CCC(O)(c2ccc(F)cc2)C(C(=O)c2ccc(F)cc2)C1 (centres undefined)
not listed: [3] | [4] | [5] | [10] | [11] | [12] | [13]
inactive: all other assays above
